Hits are enriched below; roughly 19% of the tested compounds scored in any of these assays.
HT1080NT lethal – qHTS for induction of synthetic lethality in tumor cells producing 2HG: qHTS for the HT-1080-NT fibrosarcoma cell line | HT-1080-NT fibrosarcoma viability, CellTiter-Glo ATP luminescence, 48 h | Potency, µM (doses to about 46.1 µM), for the others: at the top dose activity, negative = less viability, hits mostly cytotoxic | 360,000 tested, 1.6% active | AID 686970, 2013;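 also: NT is the 2HG producing partner of a matched IDH1 knockdown line; 0% = DMSO-treated cells and -100% = media-only wells without cells; nearly all actives have a fitted effect of over 55% in size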
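Read-out is CellTiter-Glo luminescence after 10 minutes at room temperature, following 48 hours' compound treatment of HT-1080-NT cells (750 cells/well, RPMI, 5% FBS, 37 degrees C).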
KB-3-1 tox – qHTS assay for MDR1-selective chemotherapeutics: Primary screen using the parental adenocarcinoma cell KB-3-1. KB-3-1 viability, CellTiter-Glo ATP luminescence, 72 h. Potency, µM (doses to about 46.1 µM), actives largely listed as cytotoxic. 400,000 tested, 1.4% active. AID 1347075, 2019; also: nearly all actives have a fitted effect of over 60% in size
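Cytotoxicity in the drug-sensitive parental line KB-3-1 was scored as loss of CellTiter-Glo luminescence following 72 h incubation with compound. Values come from curve fitting of normalized concentration-response data.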
HT1080 IDH1KD tx – qHTS for induction of synthetic lethality in tumor cells producing 2HG: qHTS for the HT-1080-IDH1KD cell line. HT-1080 IDH1 knockdown viability, ATP luminescence, 48 h. AID 686971, 2013. Potency, µM (highest dose often 46.1 µM), for inactives: at the highest dose activity, negative = toxicity, actives largely listed as cytotoxic. 360,000 tested, 2% active;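 also: 0% = DMSO wells and -100% = cell-free medium wells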
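In this qHTS, HT-1080 cells depleted of IDH1 are exposed for 48 h at 37 °C to compound titrations. Toxicity is scored from CellTiter-Glo luminescence, with DMSO as full viability and medium alone as none.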
DT40 TDP1 no CPT – qHTS for Inhibitors of human tyrosyl-DNA phosphodiesterase 1 (TDP1): qHTS in cells in absence of CPT; AID 686978, 2013; Potency, µM (doses to about 46.2 µM), for the others: at the top dose activity change, negative = growth inhibition, usual class: inhibitors; 420,000 tested, 15% active; DT40 Tdp1-/- hTDP1 cells, no CPT, ATP luminescence, 48 h; also: nearly all actives have a fitted effect of over 55% in size
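Growth of hTDP1-complemented DT40 Tdp1-knockout cells is measured by ATP luminescence after at least 48 hr compound exposure at 37 °C, with DMSO substituting for the 20 nM CPT used in the parallel screen.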
TDP1 cell CPT – qHTS for Inhibitors of human tyrosyl-DNA phosphodiesterase 1 (TDP1): qHTS in cells in presence of CPT; chicken DT40 Tdp1-/-;hTDP1 cells + 20 nM CPT, ATP luminescence, 48 h; Potency, µM (doses to about 46.2 µM), for inactives: top-dose activity change, negative = growth inhibition, actives largely listed as inhibitors; 420,000 tested, 12% active; also: nearly all actives have a fitted effect of over 55% in size
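Chicken DT40 Tdp1-/- cells stably complemented with human TDP1 were seeded at 400 cells/well in medium containing 20 nM camptothecin, exposed to pin-transferred compounds, and grown at 37 °C for at least 48 hr. Viability was read as ATP luminescence.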
KB-V1 cytotox – qHTS assay for MDR1-selective chemotherapeutics: Primary screen using the drug-selected MDR subline cells KB-V1; Potency, µM (highest dose often 46.1 µM), most hits filed as cytotoxic; 400,000 tested, 3.4% active; KB-V1 MDR cells viability, CellTiter-Glo, 72 h; also: nearly all actives have a fitted effect of over 60% in size
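Cytotoxicity toward P-gp-expressing KB-V1 cells was determined as loss of CellTiter-Glo luminescence after 72 h at 37 degrees C. Compounds were tested in quantitative HTS format across a concentration range, with curves fitted to normalized data.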
Starred values were filed as active, the others as inactive; i = inactive; ? = inconclusive; . = no result given; ! = repeats disagree; [ ] = dose if it differs, or a comment. Calls follow the shape of the dose curve; as a rule, active = well fitted curve in the direction sought with a large enough effect; inconclusive = small, poorly fitted or top-dose-only effect, or another doubt; inactive = no such curve, though single readings can be large; an effect the other way counts as inactive or inconclusive. Unless noted, % is scaled to controls: 0 for no effect and ±100 for the full control effect; potency is read from the fitted curve at half-maximal effect.

SMILES | HT1080NT lethal | KB-3-1 tox | HT1080 IDH1KD tx | DT40 TDP1 no CPT | TDP1 cell CPT | KB-V1 cytotox
Cc1ccccc1-c1nc(CS(=O)CC(=O)N2CCN(c3cc(Cl)ccc3C)CC2)c(C)o1 (stereo not given) | . | i | . | 13µM* | 16µM* | i
O=C(NCP(=O)(Oc1ccccc1)Oc1ccccc1)OCc1ccccc1 | 13% | i | 13% | -19% | -1% | i
Cc1ccccc1OCCCn1cc(C(=O)C(=O)N2CCOCC2)c2ccccc21 | -19% | i | -1% | ? | ? | ?
C[C@H]1COc2cc(N3CCN(C)CC3)ccc2S(=O)(=O)N1 | 15% | i | 3% | -13% | 1% | i
O=C1NC(=O)C(Cc2ccccc2)(Cc2ccccc2)C(=O)N1Cc1ccccc1 | ? | ? | ? | ? | 23µM* | 16µM*
CCN(CCCNS(=O)(=O)c1ccc2c(c1)oc(=O)n2C)c1cccc(C)c1 | -11% | i | -13% | ? | ? | i
O=[N+]([O-])c1ccc(-[n+]2c(-c3ccccc3)cc(-c3ccccc3)cc2-c2ccccc2)cc1 | ? | i | ? | 21µM* | ? | i
Cc1ccnc2c1NC(=O)c1cccnc1N2C1CC1 | -12% | i | ? | 8.2µM*! | 6.5µM*! | i
CCCOP(=O)(OCCC)c1nc(-c2ccccc2)oc1NCc1ccccc1 | -20% | i | ? | ? | 23µM* | ?
O=S(=O)(c1ccccc1C(F)(F)F)N1CCN(c2ncnc3sccc23)CC1 | -21% | ? | -28% | 8.2µM* | 15µM* | ?
ClCCN(CCCl)c1ccc(C2=NCCc3ccccc32)cc1 | 2% | i | 14% | ? | 23µM* | ?
COc1ccc2[nH]c(C)c(CCNCc3cccnc3)c2c1 | 0% | i | -3% | 10% | 1% | i
Cc1cc(=O)oc2c(C)c(OCC(=O)N3CCN(Cc4ccccc4)CC3)ccc12 | -13% | i | -6% | ? | 3% | ?
C#CC1(O)C=CC2C3CCC4=CC(=O)CCC4C3CCC21CC (stereo not given) | 0% | i | 5% | ? | ? | ?
COC(=O)C1=C(c2cccc3c2S(=O)(=O)c2ccccc2-3)C[C@@H]2CC[C@H]1N2C(=O)N1CCOCC1 | 8% | i | 9% | ? | 23µM* | i
C=C(C)COc1ccc(-c2n[nH]c(C)c2-c2ccc(Br)cc2)c(O)c1 | 10µM* | ? | 10µM* | ? | 18µM* | ?
O=C(N/N=C/c1ccccc1OC(=O)N1CCOCC1)c1cccs1 | -15% | i | ? | 4.6µM* | 4.1µM* | i
C[C@@H](N)C(=O)c1ccccc1 | . | . | . | -20%[92.5 µM] | -27%[92.5 µM] | .
CN(C)C(=O)Oc1ccc(-c2cn3cc(Cl)ccc3n2)cc1 | -2% | i | -11% | ? | ? | 4.1µM*
CC[C@H](C)[C@H](NC(=O)[C@@H]1CCCN1C(=O)[C@H](CCC(=O)O)NC(=O)[C@@H](NC(=O)[C@H](Cc1ccccc1)NC(=O)[C@@H]1CCCN1C(=O)[C@@H](N)Cc1ccc(O)cc1)C(C)C)C(=O)O | . | . | . | 5%[4.12 µM] | -1%[4.12 µM] | .
CCCCn1c(O)c(C(CC)=Nc2ccc(OC)cc2OC)c(=O)[nH]c1=O | -15% | ? | -24% | ? | ? | 21µM*
COc1ccc(C(=O)O)cc1OC | 4% | i | 5% | -1% | 16% | i
COc1cccc(NP2(=O)OCC(C)([N+](=O)[O-])CO2)c1 (stereo not given) | -2% | i | 7% | 2% | 6% | i
COc1cc(NC(=O)c2cccc3c(-c4cccnc4)coc23)cc(OC)c1OC | ? | ? | -14% | 3.3µM* | 3.7µM* | 7.3µM*
CC(C)CCn1c(N)c(C(=O)OCC2CCCO2)c2nc3ccccc3nc21 (stereo not given) | ? | i | 21µM* | ? | ? | ?
SMILES | HT1080NT lethal | KB-3-1 tox | HT1080 IDH1KD tx | DT40 TDP1 no CPT | TDP1 cell CPT | KB-V1 cytotox
COc1ccccc1OC(C)C(=O)N1CCC(Cc2ccccc2)CC1 (stereo not given) | -9% | i | -4% | ? | 16µM* | ?
CC12CCC(=O)C=C1CC(N1CC1)C1C2CCC2(C)C(O)CCC12 (stereo not given) | 10% | ? | 2% | 2.6µM* | 1.8µM* | ?
CC(C)NCC(O)c1ccccc1Cl (stereo not given) | . | . | . | -2% | 16% | .
COc1ccc(CCNC(=O)c2cnc3sc(N4CCCCCC4)nn3c2=O)cc1 | . | i | . | 9.2µM* | 21µM* | i
CCC1(C)CC(C(N)=S)CCO1 (stereo not given) | 5% | i | 15% | 21µM* | 18µM* | i
CCOP(=O)(OCC)C(O)c1cccc([N+](=O)[O-])c1 (stereo not given) | 13% | i | 14% | 25% | 2% | i
CN(C)C1C(=O)C(C(N)=O)=C(O)[C@@]2(O)C(=O)C3=C(O)c4c(O)cccc4[C@](C)(O)C3C(O)C12 (stereo not given in full) | . | . | . | -26% | -18% | .
CC(=O)c1ccc2c(c1)N(CCCN(C)C)c1ccccc1S2 | ? | i | -78% | 8.1µM* | ? | ?
CC(C)OCCCNC(=O)c1c(N)n(CC2CCCO2)c2nc3ccccc3nc12 (stereo not given) | ? | i | ? | -29% | ? | i
COC(=O)C1=C(c2ccc(OC(F)(F)F)cc2)C[C@@H]2CC[C@H]1N2C(=O)NC1CCCCC1 | -3% | ? | -12% | 16µM* | ? | ?
Cc1cccc(C)c1N1CCN(c2c(C)cccc2C)CC1 | 11% | i | 9% | 0% | 1% | i
O=c1[nH]c(=O)n(Cc2ccccc2Cl)c(O)c1/C=C1/C=CC=N1 | 4.1µM* | 23µM* | 5.8µM* | 5.8µM* | 5.8µM* | i

Compound activity: PubChem BioAssay, National Center for Advancing Translational Sciences (NCATS)
